Laboratory results as given in PMC5540273 (PLoS ONE, 2017).

system: LTK; conditions: concentration: 1 μM, replicates: in singlicate; n = 1
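Further: KINOMEscan kinase panel screen.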

Structure (SMILES)	%Inh
COc1ccc(CNC(=O)NC2CCN(c3ccnc(Nc4ccc(OC)cc4)n3)C2)cc1 (stereo not drawn) [GSK1379727]	0%
c1ccc(-c2cc(-c3c[nH]nc3-c3ccccn3)ccn2)cc1 [GW576604]	19%
Cn1cc(-c2ccc3c(c2)CCN3C(=O)Cc2ccccc2Cl)c2c(N)ncnc21 [GSK2608885]	55%
CNc1ncnc2[nH]ncc12 [SKF-18355]	0%
Fc1ccc(-c2ncn(CCCN3CCOCC3)c2-c2ccccn2)cc1 [SB-211742]	11%
NS(=O)(=O)c1cccc(-c2ccc3ncc(N4CCOCC4)nc3c2)c1 [GSK1535721]	8%
COc1ccc(Nc2nccc(N3CCC(NC(=O)Nc4cc(C)ccc4C)C3)n2)cc1 (stereo not drawn) [GSK1379741]	7%
COCCNC(=O)c1ccc(-c2cc(C(=O)NC3CC3)cc(F)c2C)cc1 [GW868318]	15%
Cc1nnc(-c2ccc3ncc(-c4ccc(S(C)=O)cc4)n3c2)o1 (stereo not drawn)	0%
c1ccc(-c2n[nH]cc2-c2ccnc3ccccc23)nc1 [GW271431]	13%
Cn1ccc2ncnc(Oc3ccc(NC(=O)Nc4ccncc4)c(Cl)c3)c21	0%
Cc1cn2c(=O)cc(N3CCOCC3)nc2n1Cc1cccc(Cl)c1Cl [GSK2334006]	7%
Fc1ccc(-c2ncn(CCCN3CCOCC3)c2-c2cccnc2)cc1 [SB-211743]	18%
Cc1cccc(-c2nc(Nc3ccc4ncsc4c3)c3ccccc3n2)n1 [GW867588]	7%
Cc1cccc(Cn2ccn3c(=O)cc(N4CCOCC4)nc23)c1 [GSK2297542]	0%
N#Cc1c(N2CCOCC2)sc(-c2ccn[nH]2)c1-c1ccc(Cl)cc1	17%
COc1cc2c(cc1OCCN1CCN(C)CC1)ncc1c3ccc(C#N)cc3[nH]c21	0%

Structure (SMILES)	%Inh
CN(C1=C(c2ccccc2)C(=O)NC1=O)c1ccccc1 [SB-334860]	6%
O=C1NC(=O)C(N2CCc3ccccc32)=C1c1cccc(Cl)c1 [SB-408010]	5%
[2H]C([2H])(c1cccc(C(F)(F)F)c1C)n1ccn2c(=O)nc(N3CCOCC3)cc12 [GSK2336394]	19%
CCc1nc(-c2cccc(C)c2)c(-c2ccnc(NCc3ccccc3)c2)s1	0%
Cc1cccc(-c2nc(-c3ccc(S(C)(=O)=O)cc3)sc2-c2ccncc2)c1	0%
CCc1ccnc(/C=C/c2n[nH]c3cc(Sc4ccccc4C(=O)NC)ccc23)c1	6%
CSc1ccc(-c2cc3ncnc(SCC(=O)O)c3s2)cc1	17%
CC(=O)Nc1ccc(COc2ccc(Nc3ccnc4cc(-c5ccccn5)ccc34)cc2)cc1.Cl [GW440148]	7%
COc1cc2ncn(-c3cc(OCc4sccc4Cl)c(C(N)=O)s3)c2cc1OC [GSK448459]	0%
Fc1ccc(-c2nn3c(OCC(F)(F)F)cccc3c2-c2ccncc2)cc1 [GW514784]	0%
CC(C)(C)n1cnc2c(N)ncnc21 [SKF-97359]	0%
O=C(NCCNc1ccnc(Nc2ccc(F)cc2)n1)c1cc2ccccc2s1 [GSK1379874]	0%
COc1ccc(S(=O)(=O)NC2CCN(c3cc(C)nc(Nc4cccc(C#N)c4)n3)CC2)cc1.O=C(O)C(F)(F)F [GSK1653539]	0%
Cc1ccc(C(=O)NCC(N)=O)cc1-n1c(C)cc(OCc2ccc(F)cc2F)c(Br)c1=O	27%
Cl.Oc1cccc(Nc2ccnc3cc(-c4ccncc4)ccc23)c1 [GW494601]	69%
O=C(Nc1n[nH]c2cc(-c3cccc(F)c3)ccc12)C1CC1 [SB-735464]	0%
